Assay results as given in PubChem BioAssay (EPA / NIEHS).
Records with an inconclusive call do not appear. The source made the active and inactive calls. Rule for the calls, unless noted: active = hit-call score of the fitted dose curve at least 0.9, where 1 is the maximum; inconclusive = response in the unintended direction; inactive = score below 0.9.

Read-out: not listed separately
Experiment: CEETOX_H295R_MTT_cell_viability: Viability Assessment in the CeeTox HT-H295R MTT Assay (AID 2283718; active = hit-call score of the fitted dose curve at least 0.9, where 1 is the maximum; inactive = score below 0.9;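 for AC50: curve fitted both ways so AC50 may mark viability loss or gain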)
In short: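 H295R cells prestimulated 48 h with 10 uM forskolin, then exposed 48 h to test chemical (0.1% DMSO final). Viability by MTT (0.5 mg/ml, 4 h, 37 C), absorbance 570/650 nm; percent change versus DMSO, bidirectional fit.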

Row | Structure (SMILES) | outcome | AC50
1 | Cc1c(COC(=O)[C@@H]2[C@H](/C=C(\Cl)C(F)(F)F)C2(C)C)cccc1-c1ccccc1 | inactive | –
2 | CCOc1cc(C(C)(C)C)ccc1C1COC(c2c(F)cccc2F)=N1 (stereo not drawn) | inactive | –
3 | CCOC(=O)C(C)OC(=O)c1cc(Oc2ccc(C(F)(F)F)cc2Cl)ccc1[N+](=O)[O-] (stereo not drawn) | inactive | –
4 | COP(=S)(OC)Oc1ccc([N+](=O)[O-])c(C)c1 | inactive | –
5 | CCN(CC)c1nc(C)cc(OP(=S)(OC)OC)n1 | inactive | –
6 | Nc1cnn(-c2ccccc2)c(=O)c1Cl | inactive | –
7 | CCCC(=NOCC)C1=C(O)CC(CC(C)SCC)CC1=O (stereo not drawn) | inactive | –
8 | COc1cc(Cl)c(OC)cc1Cl | inactive | –
9 | N#Cc1c(Cl)cccc1Cl | inactive | –
10 | Clc1nc(Cl)nc(Nc2ccccc2Cl)n1 | inactive | –
11 | COP(=S)(OC)SCn1nnc2ccccc2c1=O | inactive | –
12 | COC(=O)NC(=S)Nc1ccccc1NC(=S)NC(=O)OC | inactive | –
13 | CC(C)Oc1cccc(NC(=O)c2ccccc2C(F)(F)F)c1 | – | 71.1 µM (active)

System: not listed separately
Experiment: Tanguay_ZF_120hpf_ActivityScore_legacy: (Legacy) Oregon State University Tanguay Lab 120 Hour Post-fertilization zebrafish Assay Score for Activity (AID 2283742);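 for AC50: dechorionated Tropical 5D wild-type zebrafish embryos held singly per well; static exposure from 6 hpf until 120 hpf at 28 °C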
In short: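 In this whole-embryo screen, dechorionated zebrafish were exposed from 6 hpf until 120 hpf at 28C under a 0.64% DMSO vehicle. Developmental malformations and death were recorded by brightfield microscopy as binary endpoints.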

Row | Structure (SMILES) | outcome | AC50
14 | Cc1c(COC(=O)[C@@H]2[C@H](/C=C(\Cl)C(F)(F)F)C2(C)C)cccc1-c1ccccc1 | inactive | –
15 | CCOc1cc(C(C)(C)C)ccc1C1COC(c2c(F)cccc2F)=N1 (stereo not drawn) | inactive | –
16 | CCOC(=O)C(C)OC(=O)c1cc(Oc2ccc(C(F)(F)F)cc2Cl)ccc1[N+](=O)[O-] (stereo not drawn) | inactive | –
17 | COC(=O)NS(=O)(=O)c1ccc(N)cc1 | inactive | –
18 | Nc1c(Cl)c(F)nc(OCC(=O)O)c1Cl | inactive | –
19 | CC(C)=CC1C(C(=O)OCc2coc(Cc3ccccc3)c2)C1(C)C (stereo not drawn) | inactive | –
20 | COP(=O)(OC)O/C(C)=C/C(=O)N(C)C | inactive | –
21 | COP(=S)(OC)Oc1ccc([N+](=O)[O-])c(C)c1 | inactive | –
22 | CCN(CC)c1nc(C)cc(OP(=S)(OC)OC)n1 | inactive | –
23 | COC(=O)N(C(=O)N1CO[C@@]2(C(=O)OC)Cc3cc(Cl)ccc3C2=N1)c1ccc(OC(F)(F)F)cc1 | inactive | –
24 | O=c1n(Cl)c(=O)n(Cl)c(=O)n1Cl | inactive | –
25 | Nc1cnn(-c2ccccc2)c(=O)c1Cl | inactive | –
26 | CNC(=O)N(C)c1nnc(C(C)(C)C)s1 | inactive | –
27 | CCCC(=NOCC)C1=C(O)CC(CC(C)SCC)CC1=O (stereo not drawn) | inactive | –
28 | COc1cc(Cl)c(OC)cc1Cl | inactive | –
29 | CN=C=S | inactive | –
30 | Cc1cnc(C2=NC(C)(C(C)C)C(=O)N2)c(C(=O)O)c1 (stereo not drawn) | inactive | –
31 | CC(C)N1C(=O)c2ccccc2NS1(=O)=O | inactive | –

Row | Structure (SMILES) | outcome | AC50
32 | Nc1c(Cl)c(Cl)nc(C(=O)O)c1Cl | inactive | –
33 | Cc1ccc(N=CN(C)C=Nc2ccc(C)cc2C)c(C)c1 | inactive | –
34 | OC(c1ccc(Cl)cc1)(c1ccc(Cl)cc1)C(Cl)(Cl)Cl | inactive | –
35 | N#Cc1c(Cl)cccc1Cl | inactive | –
36 | C=C(C)CN(CC)c1c([N+](=O)[O-])cc(C(F)(F)F)cc1[N+](=O)[O-] | inactive | –
37 | Clc1nc(Cl)nc(Nc2ccccc2Cl)n1 | inactive | –
38 | CC1(C)C(C(=O)OC(C#N)c2cccc(Oc3ccccc3)c2)C1(C)C (stereo not drawn) | inactive | –
39 | COP(=S)(OC)SCn1nnc2ccccc2c1=O | inactive | –
40 | O=C(O)c1c(Cl)ccc2cc(Cl)cnc12 | inactive | –
41 | C=CCOC(=O)C(C)(C)OC(=O)c1cc(-n2c(=O)cc(C(F)(F)F)n(C)c2=O)ccc1Cl | inactive | –
42 | COC(=O)NC(=S)Nc1ccccc1NC(=S)NC(=O)OC | inactive | –
43 | CC(C)N1C(=O)N(c2ccccc2)CSC1=NC(C)(C)C | inactive | –
44 | CCCCOCN(C(=O)CCl)c1c(CC)cccc1CC | inactive | –
45 | CCOP(=O)(OCC)Oc1nc(Cl)c(Cl)cc1Cl | – | 1.15 µM (active)
46 | CC(C)Oc1cccc(NC(=O)c2ccccc2C(F)(F)F)c1 | – | 34.2 µM (active)
47 | COCC(C)N(C(=O)CCl)c1c(C)csc1C (stereo not drawn) | – | 29.2 µM (active)
48 | CSC(=O)c1c(C(F)F)nc(C(F)(F)F)c(C(=O)SC)c1CC(C)C | inactive | –
49 | O=P(O)(O)CCCl | inactive | –

System: Thyroperoxidase (TPO), gene 445522
Experiment: CCTE_Simmons_GUA_TPO: CCTE's Guaiacol Assay for Thyroperoxidase (TPO) Inhibition, Simmons Lab (AID 2283750)
In short: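 Porcine thyroid microsomes (25 ug) in 200mM potassium phosphate, preincubated 30 s at 37C with compound (8 concentrations, 5 nM–87.5 uM) and 35mM guaiacol; 1mM H2O2 starts reaction. Absorbance change at 450nm over first 80 s; loss of signal versus DMSO, three replicates.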

Row | Structure (SMILES) | AC50 | outcome
50 | COC(=O)NS(=O)(=O)c1ccc(N)cc1 | 136 µM (active) | –
51 | COP(=S)(OC)Oc1ccc([N+](=O)[O-])c(C)c1 | – | inactive
52 | COP(=S)(OC)SCn1nnc2ccccc2c1=O | 49.6 µM (active) | –
53 | COC(=O)NC(=S)Nc1ccccc1NC(=S)NC(=O)OC | 49.6 µM (active) | –
